In PubChem BioAssay (Tox21):
Inconclusive results are not listed. Values without a mark were called inactive. Active and inactive are the calls of the source. The call rests on the fitted dose curve.

assay: qHTS assay to identify small molecule agonists of H2AX - cell viability counter screen (AID 1224847); conditions: CHO-K1 viability, CellTiter-Glo luminescence, 3 h; series mostly up to 154 µM; activity change, negative = cytotoxicity: at the top concentration; further: nearly all actives have a fitted effect of over 30% in size; on activity change, negative = cytotoxicity: top concentration of the series differs between compounds
Excerpt: National Center for Advancing Translational Sciences [NCATS]
NIH Chemical Genomics Center [NCGC]
U.S. Environmental Protection Agency [EPA]
National Institutes of Environmental Health Sciences [NIEHS]
National Toxicology Program [NTP]
U.S. Food and Drug Administration [FDA]
HTRF phospho-H2AX (Ser139) assay (Cisbio Bioassays, US) enables the quantitative detection of the histone variant H2AX when phosphorylated on serine 139. When double-stranded DNA breaks, either by ionizing radiation or endogenous physiological processes, H2AX becomes phosphorylated at Ser139. This phospho-Ser139 serves as a sensitive biomarker for the detection of such breaks, localizing the site of DNA repair. So, HTRF phospho-H2AX Ser139 is a pertinent assay to study genome stability, the cell cycle, DNA repair, and it serves as a biomarker for cancer, and to understand aging. Wild type CHO-K1 cells were used to identify the inducers of Phospho-H2AX Ser 139 from the Tox21 compound collections. Also cytotoxicity of the Tox21 10K compound library against the CHO-K1 cell line was tested by measuring the cell viability using CellTiter-Glo assay (Promega, Madison, WI).
Tox21 Assay Protocol Summary:
The CHO-K1 cells suspended in culture medium containing 10% FBS were dispensed at 1000 cells/ 3 ul/well in 1536-well white wall/solid bottom plates (Greiner Bio-One North America, NC) using a Multidrop Combi (Thermo Fisher Scientific Inc., Waltham, MA). After the assay plates were incubated at 37C overnight, 23 nl of compounds at 15 concentrations (from 5-48 columns) or positive control (from 1 to 4 columns) were transferred to the assay plates using a Pintool station (Wako, San Diego, CA) into each well resulting in a final DMSO concentration of 0.76%. After 3hr incubation at 37C, 3 uL/well CellTiter-Glo luminescent cell viability reagent (Promega Corporation, Madison, WI) was added using a Flying Reagent Dispenser (FRD) (Aurora Discovery, CA). After incubation at room temperature for 30 min, the luminescence intensity was read using a ViewLux plate reader (PerkinElmer, Waltham, MA).
On the % scale 0 is the no-effect control and ±100 the full control effect; potency means the concentration at half of the fitted maximal effect.

| Structure (SMILES) | activity change, negative = cytotoxicity | Potency |
| --- | --- | --- |
| Cc1cnc2c(C(=O)O)c(Cl)ccc2c1 | 3.77% |  |
| S=C=Nc1ccccc1 | 0.537% |  |
| S=C=NCCc1ccccc1 | 11.1% |  |
| CC[C@H](C)[C@H]1O[C@]2(C=C[C@@H]1C)C[C@@H]1C[C@@H](C/C=C(\C)[C@@H](O[C@H]3C[C@H](OC)[C@@H](O[C@H]4C[C@H](OC)[C@@H](NC)[C@H](C)O4)[C@H](C)O3)[C@@H](C)/C=C/C=C3\CO[C@@H]4[C@H](O)C(C)=C[C@@H](C(=O)O1)[C@]34O)O2 |  | 16 µM (active) |
| O=C1C(Cl)=C(Cl)C(=O)C(Cl)=C1Cl |  | inactive |
| O=[N+]([O-])C(Br)Br | -1.75% |  |
| Clc1c(Cl)c(Cl)c(Cl)c(Cl)c1Cl | -1.8% [at 14 µM] |  |
| COC(=O)c1ccccc1S(=O)(=O)NC(=O)Nc1nc(C)nc(OC)n1 | -0.415% |  |
| O=c1[nH]c(Cl)c(Cl)cc1Cl | -3.16% |  |
| C=CC(=C)C | -4.27% |  |
| CN(C)CCc1c[nH]c2ccccc12 | -1.03% |  |
| C=CCBr | 2.43% |  |
| C=C(C)C(=O)[O][Sn]([CH2]CCC)([CH2]CCC)[CH2]CCC |  | 0.713 µM (active) |
| C1=CCC=C1 | -3.72% |  |
| CC(=O)[O-].CC(=O)[O-].O.O.[Zn+2] | -3.2% |  |
| ClC1=C(Cl)[C@]2(Cl)[C@@H]3[C@H]4C[C@H]([C@@H]5O[C@H]45)[C@@H]3[C@@]1(Cl)C2(Cl)Cl | -0.526% |  |
| CC(C)(C)c1ccc(OP(=O)(Oc2ccccc2)Oc2ccccc2)cc1 | -3.71% |  |
| Clc1ccc(C2(Cn3cncn3)OCCO2)c(Cl)c1 | -7.5% |  |
| Brc1ccc(Oc2ccc(Br)cc2Br)c(Br)c1 |  | 113 µM (active) |
| CCCCON=O | 0.201% |  |

| Structure (SMILES) | activity change, negative = cytotoxicity | Potency |
| --- | --- | --- |
| CC1CCCC1 | 0.254% |  |
| C#CCO | 2.03% |  |
| CC(Cl)CCl (stereo not given) | 3.45% |  |
| O=C(O)[C@H](O)[C@@H](O)C(=O)O | 1.88% |  |
| O=S(=O)(O)F | -3.09% |  |
| C[C@]12Cc3cn[nH]c3C[C@@H]1CC[C@@H]1[C@@H]2CC[C@@]2(C)[C@H]1CC[C@]2(C)O | -7.67% [at 70.9 µM] |  |
| O=C(Cl)c1ccccc1F | 0.0707% |  |
| O=[N+]([O-])[O-].[Tl+] | -6.37% |  |
| ClC1(Cl)C2(Cl)C3(Cl)C4(Cl)C(Cl)(Cl)C5(Cl)C3(Cl)C1(Cl)C5(Cl)C24Cl (stereo not given) | 0.0201% |  |
| CCC[CH2][Sn]([CH2]CCC)([O]C(C)=O)[O]C(C)=O | -12.5% |  |
| CCCC[N+]1(C)CCCC1 (tested in a mixture with another compound) | -4.16% |  |
| [F][Sn]([c]1ccccc1)([c]1ccccc1)[c]1ccccc1 |  | 22.5 µM (active) |
| [Cl][Hg][c]1ccccc1 |  | 7.13 µM (active) |
| Oc1ccc(Cl)c(Cl)c1 |  | 49.7 µM (active) |
| Clc1ccc(C(Cl)(Cl)Cl)cc1Cl | -5.41% |  |
| Nc1cc(Cl)ccc1Cl | 0.193% |  |
| CCNc1nc(NC(C)C(C)C)nc(SC)n1 (stereo not given) | 1.53% |  |
| CC(C)C(Br)C(=O)NC(N)=O (stereo not given) | 2.39% [at 70.9 µM] |  |
| CN(C)c1ccc(N)cc1 |  | 87.6 µM (active) |
| COCCC#N | 0.152% |  |
